Bioassay records (PubChem)
Sampled rows, rich in hits. Any-hit rate of the full collection: about 4.1%.
ALR H2O2 inh = inhibitors of human ALR sulfhydryl oxidase, primary screen, biochemical, H2O2 detection, HRP-luminol luminescence, single point; FAD-linked sulfhydryl oxidase ALR (Homo sapiens), P55789; purified ALR, DTT oxidation; inhibition, % (concentration not given with the values); actives 3.8% (n = 290,000);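 active = mean replicate inhibition above about 79%, with every replicate also reaching it, limit read from the data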
Target sequence (P55789 whole entry, looked up): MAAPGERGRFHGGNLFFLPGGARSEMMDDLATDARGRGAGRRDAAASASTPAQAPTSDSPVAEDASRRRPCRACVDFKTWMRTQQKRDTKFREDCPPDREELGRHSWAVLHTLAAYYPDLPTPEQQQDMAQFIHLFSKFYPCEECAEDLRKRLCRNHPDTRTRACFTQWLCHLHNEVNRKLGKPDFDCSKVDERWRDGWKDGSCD
PglD inh = C. jejuni PglD acetyltransferase inhibitors, primary screen, biochemical, DTNB colorimetric, single point; UDP-N-acetylbacillosamine N-acetyltransferase PglD (Campylobacter jejuni); purified PglD enzyme, DTNB colorimetric CoA detection; inhibition, % at 12.5 µM; actives 0.098% (n = 360,000); in the data active = inhibition above about 16%, passing the limit was not always enough
NSD2 inh = NSD2 histone methyltransferase inhibitors, primary screen, biochemical, AlphaScreen, single concentration, set 2 | Histone-lysine N-methyltransferase NSD2 (Homo sapiens), O96028 | NSD2 peptide methylation, 120 min | inhibition, % at 12.5 µM | actives 0.54% (n = 310,000) | AID 743445, 2014; in the data active = inhibition above about 50%
HIV Env fusion = inhibitors of HIV-1 Env-driven cell-cell fusion, primary screen, HeLa-JRFL effector, CEM21 target cells, luciferase; actives 1.1% (n = 360,000); inhibition, % at 12.3 µM;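 active = mean replicate inhibition score of at least 50 and every replicate individually at or above 50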;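 also: 0% = plate neutral controls and 100% = maraviroc near 300 nM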
Casp6 inh = human caspase-6 inhibitors, primary screen, biochemical, VEID-R110 fluorescence, single point, set 2. P55212. purified caspase-6, Z-VEID-R110 cleavage fluorescence. inhibition, % at 12.5 µM. actives 0.53% (n = 350,000). AID 686996, 2013;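 active = mean inhibition across replicates at least about 35%, with every replicate also reaching that limit, limit read from the data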;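 also: 0% = median of neutral control wells and 100% = no fluorescence left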
Target sequence (P55212 24-179 limits assumed): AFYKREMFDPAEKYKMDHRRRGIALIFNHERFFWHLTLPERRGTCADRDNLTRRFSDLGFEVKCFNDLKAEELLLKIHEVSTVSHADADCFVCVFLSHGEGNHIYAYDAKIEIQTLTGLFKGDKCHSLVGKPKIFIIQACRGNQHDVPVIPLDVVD
Target sequence (P55212 194-293 limits assumed): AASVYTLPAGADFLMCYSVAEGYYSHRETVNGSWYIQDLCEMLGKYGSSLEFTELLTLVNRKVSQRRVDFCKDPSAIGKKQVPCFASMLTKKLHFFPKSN
CFTR F508del cor = F508del CFTR correction, initial screen, CFBE line, single point | actives 0.36% (n = 350,000) | activity (quench increase), % at 7.58 µM | AID 720511, 2013 | CFBE cells, YFP halide quenching; stimulated with forskolin plus potentiator P3; % fluorescence drop versus neutral controls;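 active = mean added fluorescence quench of at least 8% versus neutral control, with both replicates also reaching 8%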;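 also: cells transiently co-express mutant CFTR-F508del with the halide-sensitive YFP; corrector assay measuring rescue of mutant channel to the surface after 24 h compound exposure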
* = called active by the depositor; . = no result shown; [ ] = dose if it differs, or a comment.

SMILES | ALR H2O2 inh | PglD inh | NSD2 inh | HIV Env fusion | Casp6 inh | CFTR F508del cor
CNc1ccc2oc(C[C@H]3O[C@@]4(CC[C@H]3C)O[C@H]([C@H](C)C(=O)c3ccc[nH]3)[C@H](C)C[C@H]4C)nc2c1C(=O)O | 3.6 | 5.5 | . | 90.3* | 7.1 | 2.7
Cc1cc(N2CCCCC2)ccc1C=C1C(=O)N(C)C(=S)N(C)C1=O | 89.5* | . | 9.8 | -11.8 | . | .
Oc1ccc(C[C@H]2NCCc3cc(O)c(O)cc32)cc1O | 99.4* | -6.8 | 48.1 | -35.7 | 22.4 | 1.2
O=C(O)[C@H]1[C@H](CO)[C@H]2Cn3c(ccc(C4=CCCC4)c3=O)[C@@H]1N2C(=O)Cc1ccccn1 | . | 1.2 | . | . | 1.9 | 1.7
O=C1CC=C2C3CC4N(CCC45c4ccccc4N1C25)CC3=CCO (centres undefined) | . | 2.8 | -1.6 | 25.1 | 0.7 | 3.4
Cc1ccc2c(c1)=C/C(=C\c1c(O)[nH]c(=S)[nH]c1=O)C(=O)N=2 | 97.0* | . | . | . | . | .
COc1ccc(/C=N\N=C(N)N)cc1 | 11.1 | . | -0.1 | -0.5 | -3.3 | .
Cc1nnc(SCc2nc3ccccc3c(=O)n2-c2ccccc2Cl)n1N | -4.9 | 1.5 | . | 119.1* | . | .
O=C(COC(=O)Cc1ccccc1)Nc1cc(S(=O)(=O)N2CCCCC2)ccc1Cl | -4.1 | . | 0.2 | . | 70.8* | -1.0
COc1ccc(C#Cc2ccc([C@H]3[C@H](CO)N4CCCCN(C(=O)Cc5ccncc5)C[C@@H]34)cc2)cc1 | . | -0.4 | . | . | 0.8 | 0.1
O=C(Cc1cccnc1)N1CCCCN2[C@H](CO)[C@@H](c3ccc(/C=C/c4ccccc4)cc3)[C@@H]2C1 | . | 4.4 | . | . | 0.5 | 0.3
CC(C)c1ccc(C(c2c(O)c3ccccc3oc2=O)c2c(O)c3ccccc3oc2=O)cc1 | . | . | 9.9 | 8.2 | 66.3* | .
O=C(Cc1cccnc1)N1CCCCN2[C@H](C1)[C@@H](c1ccc(C#CC3(O)CCCC3)cc1)[C@@H]2CO | . | 1.2 | . | . | -1.1 | -0.2
Nc1ccc(S(=O)(=O)N2CCCCC2c2cccnc2)cc1 (centres undefined) | 90.1* | -3.0 | . | 1.0 | 1.1 | 2.0
Oc1ccc(CC2CC3CCN2CC3)cc1O (centres undefined) | 99.1* | -0.2 | 8.5 | . | . | .
COC(=O)C1=C(c2ccc(OC(F)(F)F)cc2)C[C@@H]2CC[C@H]1N2C(=O)N1CCCCC1 | 2.2 | 0.4 | . | 75.1* | -0.7 | 0.4
COc1ccc(/C=C2\C(=O)NC(=S)N(C)C2=O)cc1C | 21.2 | . | . | -6.0 | 46.0* | 0.6
O=C(Cc1cccnc1)N1CCCCN2[C@H](CO)[C@H](c3ccc(/C=C/c4ccccc4)cc3)[C@H]2C1 | . | 2.8 | . | . | 0.1 | 1.3
Cn1c(O)c(C=Nc2ccccc2-c2ccccc2)c(=O)n(C)c1=O | . | . | 0.5 | -4.2 | 3.3 | 0.2
COc1cc(/C=C2\C(=O)NC(=O)N(c3ccccc3)C2=O)cc(OC)c1O | 91.0* | 1.8 | . | -29.2 | . | .
COC1CC2C=C(C)C=CC=CC(=O)NC(c3ccccc3)CC=CCCC(O)CC(=O)C2=C1O (centres undefined) | . | . | 1.4 | 91.8* | 1.6 | 12.3*
C/C(=N\NC(=O)c1ccccc1)c1c(O)n(C2CCCCC2)c(=O)[nH]c1=O | 93.1* | -2.8 | -1.0 | -2.0 | 1.4 | -0.2
COC(=O)[C@H]1[C@H](CO)[C@H]2Cn3c(ccc(C4=CCCC4)c3=O)[C@@H]1N2C(=O)C1CCCCC1 | . | . | . | -5.8[16.7 µM] | . | .
COC(=O)[C@@H]1[C@@H](CO)[C@@H]2Cn3c(ccc(-c4ccccc4F)c3=O)[C@H]1N2 | . | -2.9 | . | -5.6[16.7 µM] | -3.0 | .
COc1ccc2c(c1O)-c1c(OC)c(OC)cc3c1[C@H](C2)N(C)CC3 | -19.6 | 4.5 | . | -78.7 | -0.1 | -1.3
SMILES | ALR H2O2 inh | PglD inh | NSD2 inh | HIV Env fusion | Casp6 inh | CFTR F508del cor
COc1ccc(-c2ccc([C@@H]3[C@H](CO)N4CCCCN(C(=O)Cc5ccccc5)C[C@@H]34)cc2)cc1 | . | 3.8 | . | . | -5.2 | -1.3
O=C1NC(=O)N(Cc2ccc(F)cc2)C(=O)/C1=C\c1ccoc1 | 54.6 | -1.8 | 9.9 | -5.5 | 47.3* | .
CN1CCN(c2ccc(NC(=O)Oc3ccccc3)cc2)CC1 | 80.3* | -4.9 | 12.6 | 24.5 | . | .
CC(O)(CS(=O)(=O)c1ccccc1)C(=O)Nc1cccc(C(F)(F)F)c1 (centres undefined) | -1.4 | -2.1 | -3.1 | 44.4 | . | .
C/C(=N\Nc1ccccc1)c1c(O)n(Cc2ccccc2)c(=O)[nH]c1=O | 98.3* | . | 1.0 | . | . | .
COC(=O)C(O)(c1ccc(NC(=O)Oc2ccccc2)cc1)C(F)(F)F (centres undefined) | -3.0 | . | . | . | . | .
Oc1ccc(Cl)cc1 | . | -2.4 | . | 12.9 | -1.0 | 0.4
CC=Cc1ccc2n(c1=O)C[C@H]1[C@H](CO)[C@@H](C(=O)O)[C@@H]2N1S(=O)(=O)c1ccccc1F (mixture of isomers) | . | -1.0 | . | 8.0[16.7 µM] | -0.7 | .
O=C(Cc1ccccc1)Oc1cccc(-n2cnnn2)c1 | 97.9* | . | 0.0 | 5.0 | 1.2 | -1.5
O=C(O)[C@H]1[C@H](CO)[C@H]2Cn3c(ccc(-c4ccc(F)cc4)c3=O)[C@@H]1N2CC1CCCC1 | . | . | . | -10.3[16.7 µM] | -0.1 | -2.8
c1ccc(Nc2ccc(Nc3ccccc3)cc2)cc1 | 98.4* | -0.8 | . | . | -5.8 | -0.2
Oc1ccc(C(=C(Cl)Cl)c2ccc(O)cc2)cc1 | 86.1* | . | . | . | . | .
Cc1ccc(S(=O)(=O)CC(C)(O)C(=O)Nc2cccc(C(F)(F)F)c2)cc1 (centres undefined) | 39.9 | 3.3 | -8.6 | 67.7* | . | .
O=C1CNC[C@@H]2[C@H](c3ccc(Br)cc3)[C@@H](CO)N12 | . | . | . | . | 2.0 | 1.4
O=C(O)[C@@H]1[C@@H](CO)[C@@H]2Cn3c(ccc(-c4cncnc4)c3=O)[C@H]1N2C(=O)NC1CCCC1 | . | 0.3 | . | . | 0.2 | -1.9
O=P(Oc1ccc(Cl)cc1)(N1CC1)N1CC1 | . | -3.0 | -1.1 | 6.3 | -38.8 | -3.3
CN=C(SCc1ccccc1)c1c(O)n(C)c(=O)n(C)c1=O | 97.6* | -1.5 | 4.6 | -3.6 | . | .
